The entries come from a sample that favours hits as a whole.
Gal4-VP16 FLuc: Gal4-VP16 reporter inhibition counter-screen; Drosophila S2 Gal4-VP16 UAS-luciferase, luminescence, 20 h; 3.5% of 310,000 active; Potency, µM (doses to about 53.6 µM), for inactives: at the highest dose activity, negative = inhibition, hits mostly inhibitors;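 further: Gal4-VP16 expression switched on by copper sulfate through the metallothionein promoter; potency means the concentration at half of the fitted maximal effect; on the % scale 0 is the no-effect control and ±100 the full control effect; nearly all actives have a fitted effect of over 50% in size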
Giardia kill: Giardia lamblia killing; AID 540267; activity change, % at 7.66 µM, hits read low; Giardia lamblia trophozoite viability; 0.15% of 340,000 active; in the data active means activity change below about -80%; inconclusive means between about -30% and that limit;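 further: parasites exposed to compound for two days anaerobically before the ATP read; on the % scale 0 is the no-effect control and ±100 the full control effect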
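Trophozoite viability was measured as ATP-dependent luminescence, read 15-30 min after reagent addition. Before that, parasites at 100 cells/well were exposed to compounds for 48 h, anaerobically, at 37 deg C.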
ERG-DNA inh: ERG Ets/DNA interaction inhibition | fluorescence polarization, His-ERG Ets domain / labelled DNA | Potency, µM (doses to about 76.9 µM), for inactives: at the highest dose FP activity, negative = inhibition, hits mostly inhibitors | 0.028% of 370,000 active | AID 624246; active means well fitted inhibition curve with a large enough effect in the polarisation, with a control signal flat; inconclusive means small, poorly fitted or top-dose-only effect, or effect the other way, or a change in a side signal; inactive means no such curve, though single readings can be large or run the other way; the % refers to the polarisation;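 further: polarization taken with two DNA probes labelled with fluorescein and Texas red; potency means the concentration at half of the fitted maximal effect; % of control where 0% means no effect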
Target sequence (P11308 whole entry, looked up, the tested form may be a part): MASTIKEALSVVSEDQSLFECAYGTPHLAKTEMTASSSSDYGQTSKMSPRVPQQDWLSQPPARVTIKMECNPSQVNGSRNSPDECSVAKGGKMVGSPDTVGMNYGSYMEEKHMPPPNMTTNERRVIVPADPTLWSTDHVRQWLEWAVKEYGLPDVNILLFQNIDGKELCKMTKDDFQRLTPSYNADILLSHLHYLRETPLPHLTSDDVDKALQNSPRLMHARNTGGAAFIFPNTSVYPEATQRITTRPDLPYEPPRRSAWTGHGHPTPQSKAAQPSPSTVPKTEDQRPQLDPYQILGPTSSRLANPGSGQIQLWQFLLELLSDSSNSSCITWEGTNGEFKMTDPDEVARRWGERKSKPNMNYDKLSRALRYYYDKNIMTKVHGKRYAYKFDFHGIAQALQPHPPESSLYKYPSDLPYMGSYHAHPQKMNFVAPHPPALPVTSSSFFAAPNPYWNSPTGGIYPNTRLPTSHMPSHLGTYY
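His-tagged ERG Ets domain (1 uM in the protein solution; 300mM KCl, 50mM Tris-HCl, 1mM EDTA, 1mM DTT, pH 7.5) received compound, then a probe mix of 5 nM fluorescein-DNA and 100nM Texas-615-DNA. Fluorescence polarization was read for both dyes.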
RORgamma inh: blocks mouse ROR gamma transcriptional activity | Drosophila S2 Gal4-RORgamma UAS-luciferase reporter, 20 h | Potency, µM (series often up to 53.6 µM), inactives show at the top dose activity change, negative = inhibition, hits mostly inhibitors | 5.4% of 310,000 active; further: potency means the concentration at half of the fitted maximal effect; on the % scale 0 is the no-effect control and ±100 the full control effect; nearly all actives have a fitted effect of over 60% in size
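Drosophila S2 cells stably expressing Gal4-DBD/mouse RORγ fusion under metallothionein promoter plus UAS-luciferase; compound 1 h, then 700 uM CuSO4 induction for 20 h at ambient temperature; inhibition read as reduced luminescence.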
Integrin act MD: integrin-mediated muscular dystrophy alleviation activation. alpha7betagal myoblasts, beta-gal FDG fluorescence, 48 h. AID 624291. 0.064% of 350,000 active. Potency, µM (doses to about 38.3 µM), for inactives: at the highest dose activation, hits mostly activators;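 further: potency means the concentration at half of the fitted maximal effect; 100% = response of the positive control SU9516; nearly all actives have a fitted effect of over 60% in size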
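Alpha7betagal+/- myoblasts (passage 13) were plated 16-24 hr, then exposed to compounds (1:260 dilution of DMSO stock) for 48 hours at 37C. After MPER lysis, β-galactosidase reporter activity was read as FDG fluorescence (ex 480/em 540) after 30 minutes.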
Starred values were filed as active, the others as inactive; i = inactive; ? = inconclusive; · = no result shown; [ ] = another dose, or the depositor's remark. Unless noted, the call rests on the fitted dose curve; in most records, active means well fitted curve in the direction sought with a large enough effect; inconclusive means small, poorly fitted or top-dose-only effect, or another doubt; inactive means no such curve, though single readings can be large; an effect the other way counts as inactive or inconclusive.

SMILES	Gal4-VP16 FLuc	Giardia kill	ERG-DNA inh	RORgamma inh	Integrin act MD
O=C(c1ccc(Cn2cc(Br)cn2)o1)N1N=C(C(F)F)CC1(O)C(F)F (centres undefined)	-18%	-19	-9%	11µM*	-5%
N#C/C(=C(O)\C=C\c1ccccc1)c1nc2ccccc2[nH]1	-21%	-9	2%	2µM*	14%
O=C(C1CCCN(c2ncnc3c2nc2n3CCCCC2)C1)N1CCN(c2ccccc2F)CC1 (centres undefined)	-29%	8	-4%	?	-2%
Cc1ccc(C)c2nc3sc(C(=O)N4CCOCC4)c(N)c3cc12	-12%	3	3%	31%	-31%
CCCSc1nnc2n(C)c(=O)c3c4c(sc3n12)CCC4	4%	18	-5%	?	11%
CC1CCCC(n2c(=S)[nH]c3ccccc3c2=O)C1C (centres undefined)	0.63µM*	-3	-6%	0.28µM*	-38%
COc1cccc(CC(=O)OCC(=O)Nc2nnc(-c3ccccc3)o2)c1	·	-11	-3%	·	0%
CCNC(=S)/N=C(/Nc1ccc(OC)cc1)Nc1nc(C)cc(C)n1	?	-6	8%	1.8µM*	16%
O=C(N/N=C1/C[C@@H](O)[C@@H](O)[C@@H]2[C@@H]3C(=O)N(Cc4ccccc4)C(=O)[C@H]3CC[C@H]12)OCc1ccccc1	-6%[10 µM]	·	·	3%[10 µM]	·
CC1NC(=S)N(C2CCCCC2)C1=O (centres undefined)	-5%	11	4%	11µM*	-21%
Cc1ccccc1NC(=O)COC(=O)c1ccc(S(C)(=O)=O)c([N+](=O)[O-])c1	?	-6	2%	14µM*	-56%
Cc1cc(C)c2nc(SCC(=O)N3CCCCC3)c(C#N)cc2c1	-8%	11	-4%	-28%	0%
O=[N+]([O-])c1cccc(-c2cn(-c3ccccc3)c(=S)[nH]2)c1	11µM*	13	7%	2µM*	4%
S=C(NCCN1CCOCC1)N/N=C/c1c2ccccc2cc2ccccc12	?	0	-5%	?	-9%
Cc1cc(C)cc(NC(=S)NC(=O)Cc2ccccc2)c1	·	-2	5%	·	?
O=C(Cc1csc(Nc2nc(=S)[nH]c3ccccc23)n1)NCc1ccccc1Cl	-5%	-7	-1%	6%	-4%[7.66 µM]
CCC1(C)Cc2nc3[nH]c(=S)n(-c4ccc(C)cc4)c(=O)c3cc2CO1 (centres undefined)	14µM*	17	5%	1.3µM*	-31%
COc1ccc(CC2S/C(=N/N=C/c3ccccc3O)NC2=O)cc1 (centres undefined)	?	-14	-7%	5.6µM*	-37%
NCCCC[C@H](NC(=O)CNC(=O)[C@@H]1CCCN1C(=O)[C@H](Cc1ccc(O)cc1)NC(=O)CN)C(=O)N[C@@H](Cc1ccccc1)C(=O)O	-3%	·	·	7%	·
O=C(/C=C/c1ccc(F)cc1)NC(=S)N1CCOCC1	3%	-8	-1%	8%	-14%
O=C1CCCC=C1[C@@H](O)CCOC(c1ccccc1)(c1ccccc1)c1ccccc1	-1%	·	·	7%	·
Cc1ccc(C(C)C)c(OCCNC(=S)Nc2cccc3ccccc23)c1	3.2µM*	10	-5%	1.3µM*	-56%
CN(C)c1ccc(C=Nc2ccccc2C(N)=O)cc1	10µM*	?	9%	?	-16%
O=C(C1CCN(S(=O)(=O)c2ccccc2F)CC1)N1CCN(Cc2ccc3c(c2)OCO3)CC1	·	22	2%	·	14%
CC(C)(C)C(=O)/C(C#N)=C/c1cccs1	-13%	-14	13%	2%	36%
SMILES	Gal4-VP16 FLuc	Giardia kill	ERG-DNA inh	RORgamma inh	Integrin act MD
Cc1ccccc1NCc1nnc2n1CCCCC2	-4%	9	12%	11%	11%
CN(C)C(=O)C1C2NC(=S)N(c3ccccc3)C1(C)Oc1ccccc12 (centres undefined)	-4%	5	-5%	-34%	-4%
CCCCCC(=O)Nc1nc2ccccc2[nH]1	?	-8	2%	6.3µM*	7%
S=C(Nc1ccc(Cl)cc1)N1CCN(Cc2ccccc2)CC1	-28%	-11	-5%	11µM*	4%
CC(=O)Nc1ccc(S(=O)(=O)N(C)CC(=O)OCC(=O)N2CCCCCC2)cc1	-6%	-11	-7%	-28%	-33%
COc1ccc(/C(N)=N/OC(=O)c2ccco2)cc1	10µM*	8	-9%	7.9µM*	26%
N#Cc1c(N)nc(SCc2ccccc2)c(C#N)c1-c1ccco1	7.9µM*	1	·	?	-3%
C=Cc1ccc(C=C)cc1	9%	·	·	1%	·

From PubChem
